In PubChem BioAssay AID1159580 (chemical genetic matrix, 2015):
Values joined by “and” are separate entries in the source; they are usually repeats but may differ in a detail not shown here. Equal values may be shown once. In all, about 5,500 compounds went through this assay and about 2,000 (36%) were called active. About 18% were inconclusive and are not listed. Cut-off read from the data, not from the text of the source: active = normalized growth mostly below about 0.91 (no sharp cut-off); inconclusive = no clear call, values can overlap the other calls; inactive = mostly above about 0.92. The list shows a part of the results.

Experiment: chemical genetic growth profiling, strain panel (AID 1159580);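 note: tested at 20 µM; growth read once vehicle control cultures reached saturation at 30 °C; 1 = growth at the plate median or of vehicle wells; lower values mean less growth of the strain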
Details: growth OD

Measured: normalized growth

CC(C[N+](C)(C)C)OC(N)=O (centres undefined)
inactive: S. cerevisiae deletion strains, locus YJR066W, strain TOR1, stronger effect = lower value 0.993 | S. cerevisiae deletion strains, locus YKL009W, strain mrt4, stronger effect = lower value 0.934 | S. cerevisiae deletion strains, locus YKL068W, stronger effect = lower value 0.991 | S. cerevisiae deletion strains, locus YKL085W, strain MDH1 (second series), stronger effect = lower value 0.996 | S. cerevisiae deletion strains, locus YKL085W, strain MDH1, stronger effect = lower value 0.996 | S. cerevisiae deletion strains, locus YKL160W, strain elf1, stronger effect = lower value 1.01 | S. cerevisiae deletion strains, locus YKL190W, strain CNB1, stronger effect = lower value 1 | S. cerevisiae deletion strains, locus YKR001C, strain vps1, stronger effect = lower value 0.96 | S. cerevisiae deletion strains, locus YKR026C, strain gcn3, stronger effect = lower value 1.02 | S. cerevisiae deletion strains, locus YKR091W, strain srl3, stronger effect = lower value 1.02 | S. cerevisiae deletion strains, locus YLL001W, strain dnm1, stronger effect = lower value 1.03 | S. cerevisiae deletion strains, locus YLL026W, stronger effect = lower value 1.01 | S. cerevisiae deletion strains, locus YLL041C, strain sdh2, stronger effect = lower value 1.04 | S. cerevisiae deletion strains, locus YLR027C, strain aat2, stronger effect = lower value 1.03 | S. cerevisiae deletion strains, locus YLR039C, strain RIC1, stronger effect = lower value 0.952 | S. cerevisiae deletion strains, locus YLR058C, strain SHM2, stronger effect = lower value 0.991 | S. cerevisiae deletion strains, locus YLR102C, strain apc9, stronger effect = lower value 0.983 | S. cerevisiae deletion strains, locus YLR113W, strain HOG1, stronger effect = lower value 0.957 | S. cerevisiae deletion strains, locus YLR221C, strain rsa3, stronger effect = lower value 1.04 | S. cerevisiae deletion strains, locus YLR258W, strain gsy2, stronger effect = lower value 1.04 | S. cerevisiae deletion strains, locus YLR262C, strain YPT6 (second series), stronger effect = lower value 1.02 | S. cerevisiae deletion strains, locus YLR262C, strain YPT6, stronger effect = lower value 0.939 | S. cerevisiae deletion strains, locus YLR268W, strain sec22, stronger effect = lower value 0.973 | S. cerevisiae deletion strains, locus YLR320W, strain mms22, stronger effect = lower value 1.03 | S. cerevisiae deletion strains, locus YLR330W, strain CHS5, stronger effect = lower value 0.994 | S. cerevisiae deletion strains, locus YLR342W, strain FKS1 (second series), stronger effect = lower value 1.06 | S. cerevisiae deletion strains, locus YLR342W, strain FKS1, stronger effect = lower value 1.02 | S. cerevisiae deletion strains, locus YLR357W, strain rsc2, stronger effect = lower value 1.02 | S. cerevisiae deletion strains, locus YLR370C, strain arc18, stronger effect = lower value 1.03 | S. cerevisiae deletion strains, locus YLR371W, strain rom2, stronger effect = lower value 0.976 | S. cerevisiae deletion strains, locus YLR384C, strain iki3, stronger effect = lower value 1.03 | S. cerevisiae deletion strains, locus YLR418C, strain cdc73, stronger effect = lower value 0.953 | S. cerevisiae deletion strains, locus YML016C, strain PPZ1, stronger effect = lower value 0.995 | S. cerevisiae deletion strains, locus YML032C, strain rad52, stronger effect = lower value 0.983 | S. cerevisiae deletion strains, locus YML120C, strain ndi1, stronger effect = lower value 1.03 | S. cerevisiae deletion strains, locus YML124C, strain tub3, stronger effect = lower value 0.986 | S. cerevisiae deletion strains, locus YMR058W, strain fet3, stronger effect = lower value 1.03 | S. cerevisiae deletion strains, locus YMR078C, strain ctf18, stronger effect = lower value 0.97 | S. cerevisiae deletion strains, locus YMR125W, strain sto1, stronger effect = lower value 1.05 | S. cerevisiae deletion strains, locus YMR129W, stronger effect = lower value 1.03 | S. cerevisiae deletion strains, locus YMR205C, strain PFK2, stronger effect = lower value 0.998 | S. cerevisiae deletion strains, locus YMR223W, strain ubp8, stronger effect = lower value 0.987 | S. cerevisiae deletion strains, locus YMR231W, strain pep5, stronger effect = lower value 1.02 | S. cerevisiae deletion strains, locus YMR307W, strain GAS1, stronger effect = lower value 1.09 | S. cerevisiae deletion strains, locus YNL067W, strain RPL9B, stronger effect = lower value 0.98 | S. cerevisiae deletion strains, locus YNL071W, strain lat1, stronger effect = lower value 1.01 | S. cerevisiae deletion strains, locus YNL128W, strain TEP1, stronger effect = lower value 0.975 and 0.99 | S. cerevisiae deletion strains, locus YNL153C, strain GIM3, stronger effect = lower value 0.995 | S. cerevisiae deletion strains, locus YNL175C, strain NOP13, stronger effect = lower value 0.997 | S. cerevisiae deletion strains, locus YNL183C, strain NPR1, stronger effect = lower value 0.96 | S. cerevisiae deletion strains, locus YNL197C, strain WHI3, stronger effect = lower value 1 | S. cerevisiae deletion strains, locus YNL209W, strain ssb2, stronger effect = lower value 1.03 | S. cerevisiae deletion strains, locus YNL224C, strain SQS1, stronger effect = lower value 0.995 | S. cerevisiae deletion strains, locus YNL233W, strain BNI4, stronger effect = lower value 0.999 | S. cerevisiae deletion strains, locus YNL248C, strain rpa49, stronger effect = lower value 1.01 | S. cerevisiae deletion strains, locus YNL250W, strain rad50, stronger effect = lower value 1 | S. cerevisiae deletion strains, locus YNL271C, strain bni1, stronger effect = lower value 0.973 | S. cerevisiae deletion strains, locus YNL298W, strain CLA4, stronger effect = lower value 0.976 | S. cerevisiae deletion strains, locus YNL307C, strain MCK1, stronger effect = lower value 0.97 | S. cerevisiae deletion strains, locus YNL322C, strain KRE1 (second series), stronger effect = lower value 1.01 | S. cerevisiae deletion strains, locus YNL322C, strain KRE1, stronger effect = lower value 0.992 | S. cerevisiae deletion strains, locus YNR049C, strain mso1, stronger effect = lower value 1.01 | S. cerevisiae deletion strains, locus YNR052C, strain pop2, stronger effect = lower value 0.982 | S. cerevisiae deletion strains, locus YOL006C, strain TOP1, stronger effect = lower value 1.02 | S. cerevisiae deletion strains, locus YOL012C, strain htz1 0.744 | S. cerevisiae deletion strains, locus YOL147C, strain pex11, stronger effect = lower value 0.987 | S. cerevisiae deletion strains, locus YOR001W, strain rrp6, stronger effect = lower value 1.03 | S. cerevisiae deletion strains, locus YOR061W, strain CKA2, stronger effect = lower value 0.99 | S. cerevisiae deletion strains, locus YOR069W, strain VPS5, stronger effect = lower value 0.987 | S. cerevisiae deletion strains, locus YOR070C, strain gyp1, stronger effect = lower value 1.03 | S. cerevisiae deletion strains, locus YOR080W, strain dia2, stronger effect = lower value 1.04 | S. cerevisiae deletion strains, locus YOR083W, strain WHI5 (second series), stronger effect = lower value 0.996 | S. cerevisiae deletion strains, locus YOR083W, strain WHI5, stronger effect = lower value 0.976 | S. cerevisiae deletion strains, locus YOR106W, strain vam3, stronger effect = lower value 1.05 | S. cerevisiae deletion strains, locus YOR136W, strain idh2, stronger effect = lower value 0.968 | S. cerevisiae deletion strains, locus YOR144C, strain elg1, stronger effect = lower value 0.985 | S. cerevisiae deletion strains, locus YOR184W, strain ser1, stronger effect = lower value 0.976 | S. cerevisiae deletion strains, locus YOR231W, strain MKK1, stronger effect = lower value 0.979 | S. cerevisiae deletion strains, locus YOR265W, strain rbl2, stronger effect = lower value 1.02 | S. cerevisiae deletion strains, locus YOR270C, strain vph1, stronger effect = lower value 1.05 | S. cerevisiae deletion strains, locus YOR290C, strain snf2, stronger effect = lower value 1.02 | S. cerevisiae deletion strains, locus YOR316C, strain cot1, stronger effect = lower value 0.977 | S. cerevisiae deletion strains, locus YPL051W, strain arl3, stronger effect = lower value 1.02 | S. cerevisiae deletion strains, locus YPL055C, strain LGE1, stronger effect = lower value 0.998 | S. cerevisiae deletion strains, locus YPL078C, strain atp4, stronger effect = lower value 1.02 | S. cerevisiae deletion strains, locus YPL106C, strain sse1, stronger effect = lower value 1.06 | S. cerevisiae deletion strains, locus YPL240C, strain hsp82, stronger effect = lower value 1.02 | S. cerevisiae deletion strains, locus YPL256C, strain CLN2, stronger effect = lower value 0.976 | S. cerevisiae deletion strains, locus YPR119W, strain clb2, stronger effect = lower value 0.985 | S. cerevisiae deletion strains, locus YPR141C, strain kar3, stronger effect = lower value 0.986 | S. cerevisiae deletion strains, locus YPR163C, strain tif3, stronger effect = lower value 0.979 | S. cerevisiae deletion strains, locus YPR167C, strain met16, stronger effect = lower value 0.98 | S. cerevisiae deletion strains, strain wtn01, stronger effect = lower value 1 | S. cerevisiae strains, strain wild type, stronger effect = lower value 0.994
